# Measured values: PubChem BioAssay
# Activity calls are given as the source filed them. Unless noted, no rule for the calls is given here.
# Key:
# [1] = HepG2 liver cancer cell viability effects, profiling panel, resazurin fluorescence, 24 h, PK04 Diversity Set (AID 1172); conditions: higher = more signal; also: test concentration not given here
# [2] = basal S. cerevisiae growth modulation, no modifier, primary screen, OD600, strain BY4716, 24 h, basal condition (AID 1173); conditions: OD600, 24 h, higher = more signal, called active from +8 up or from −8 down
# [3] = MM1S myeloma cell viability, profiling panel, resazurin fluorescence, basal, 24 h, PK04 Diversity Set (AID 1174); conditions: higher = more signal, called active from +8 up or from −8 down;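 also: MM1S multiple myeloma cell line; test concentration not given here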
# [4] = biological target: Dihydroorotate dehydrogenase (quinone), mitochondrial (Plasmodium falciparum (isolate 3D7)) (UniProt Q08210); assay: PfDHODH enzyme inhibitors, primary screen, biochemical, C-terminal His tag, absorbance 600 nm (AID 1175); conditions: DCIP absorbance 600 nm, higher = more signal, called active from +8 up or from −8 down;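 also: recombinant parasite enzyme with a five histidine tag at its C terminus; test concentration not given here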
# Chain of Dihydroorotate dehydrogenase (quinone), mitochondrial (Plasmodium falciparum (isolate 3D7)) (Q08210 whole entry, looked up): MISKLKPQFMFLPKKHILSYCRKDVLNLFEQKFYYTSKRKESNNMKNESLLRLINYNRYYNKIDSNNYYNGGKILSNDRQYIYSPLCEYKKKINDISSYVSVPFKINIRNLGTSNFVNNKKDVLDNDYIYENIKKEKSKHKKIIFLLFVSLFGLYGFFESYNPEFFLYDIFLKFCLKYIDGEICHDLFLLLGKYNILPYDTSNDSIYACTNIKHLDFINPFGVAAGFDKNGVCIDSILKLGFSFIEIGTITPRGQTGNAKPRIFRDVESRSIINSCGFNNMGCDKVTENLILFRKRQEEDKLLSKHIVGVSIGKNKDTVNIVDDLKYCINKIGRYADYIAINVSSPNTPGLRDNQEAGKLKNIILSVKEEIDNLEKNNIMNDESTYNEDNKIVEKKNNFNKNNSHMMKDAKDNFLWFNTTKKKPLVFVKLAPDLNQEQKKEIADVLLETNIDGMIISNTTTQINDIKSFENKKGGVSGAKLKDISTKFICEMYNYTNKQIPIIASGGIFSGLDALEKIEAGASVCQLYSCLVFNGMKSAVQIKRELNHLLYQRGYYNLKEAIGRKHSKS
# [5] = P. aeruginosa biofilm formation inhibitors, primary screen, strain PAO1, LB-PBS medium, absorbance 600 nm (AID 1176); also: test concentration not given here; conditions: P. aeruginosa PAO1 growth/biofilm, A600, 12 h; higher = more signal
# [6] = S. cerevisiae RM11-1a growth modifiers, primary screen, strain RM11-1a, OD600, basal, 24 h (AID 1177); conditions: OD600, 24 h, higher = more signal, called active from +8 up or from −8 down;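 also: cultures grown under basal conditions with no added stressor; test concentration not given here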
# [7] = E. coli acrAB mutant growth effects, primary screen, E. coli filamentation inducers, strain DRC39, OD650, 24 h (AID 1178); conditions: higher = more signal, called active from +8 up or from −8 down;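 also: growth measured as culture turbidity by optical density at 650 nm; test concentration not given here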
# [8] = E. coli acrAB mutant growth effects, primary screen, E. coli filamentation inducers, strain DRC39, OD650, 48 h (AID 1179);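 also: screen aims at cell division blockers that make cells filament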; conditions: E. coli DRC39 delta-acrAB growth, higher = more signal, called active from +8 up or from −8 down
# [9] = RPMI8226 myeloma cell viability, profiling panel, resazurin fluorescence, basal, 24 h, PK04 Diversity Set (AID 1180); conditions: higher = more signal;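 also: RPMI8826 multiple myeloma cell line at 5000 cells per well; test concentration not given here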
# [10] = biological target: E3 ubiquitin-protein ligase XIAP (Homo sapiens) (UniProt P98170); assay: XIAP binders, primary screen, biophysical, small-molecule microarray, fluorescence 635 nm (AID 1181); conditions: small-molecule microarray binding, higher = more signal;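 also: score merges 667 nm emission and signal to noise over triplicate slides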
# Chain of E3 ubiquitin-protein ligase XIAP (Homo sapiens) (P98170 whole entry, looked up): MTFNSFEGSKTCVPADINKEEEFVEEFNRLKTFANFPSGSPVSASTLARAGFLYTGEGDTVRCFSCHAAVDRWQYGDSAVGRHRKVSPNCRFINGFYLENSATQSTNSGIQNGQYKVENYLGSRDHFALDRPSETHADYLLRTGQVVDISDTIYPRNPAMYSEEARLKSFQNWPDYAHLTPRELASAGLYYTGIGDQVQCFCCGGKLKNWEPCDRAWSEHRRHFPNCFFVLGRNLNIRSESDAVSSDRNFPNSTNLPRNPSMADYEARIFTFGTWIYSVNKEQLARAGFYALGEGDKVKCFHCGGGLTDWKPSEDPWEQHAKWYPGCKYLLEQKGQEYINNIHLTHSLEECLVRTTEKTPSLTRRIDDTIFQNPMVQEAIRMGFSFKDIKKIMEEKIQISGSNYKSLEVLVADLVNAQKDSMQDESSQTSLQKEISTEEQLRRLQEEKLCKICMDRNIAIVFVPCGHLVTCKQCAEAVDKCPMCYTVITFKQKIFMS
Compound,z-score [1],z-score [2],z-score [3],composite z-score [4],z-score [5],z-score [6],z-score [7],z-score [8],z-score [9],composite z-score [10]
O=C1N(CCS(=O)(=O)c2ccccc2)Cc2ccccc2[C@H]2OC(c3ccc(OCCCO)cc3)=N[C@@]12CCS(=O)(=O)c1ccccc1,0.759,1.83 (inactive),0.935 (inactive),-0.796 (inactive),0.0533 (inactive),3.07 (inactive),1.69 (inactive),1.09 (inactive),-0.124,-0.15
O=C1O[C@@H](c2ccccc2)[C@@H](c2ccccc2)N2[C@@H](c3ccc(OCCO)cc3)[C@]3(C(=O)Nc4ccc(C#CC5=CCCCC5)cc43)[C@@H](C(=O)O)[C@H]12,0.332,-0.734 (inactive),-1.5 (inactive),-13.5 (active),2.07 (inactive),1.44 (inactive),0.448 (inactive),0.0447 (inactive),-1.43,0.104
[N-]=[N+]=Nc1ccccc1C[C@]1(C(=O)NCCN2CCOCC2)N=C(c2ccc(OCCCO)cc2)O[C@H]1c1ccccc1,0.224,-3.1 (inactive),-0.359 (inactive),-0.0351 (inactive),0.565 (inactive),-0.52 (inactive),0.148 (inactive),-0.338 (inactive),-0.554,0.0679
Cc1ccc(S[C@]2(C(=O)O)CC(=O)N(C3Cc4ccccc4C3)[C@@H]2c2ccc(CO)cc2I)cc1,0.186,-1.99 (inactive),-1.95 (inactive),0.0058 (inactive),-0.109 (inactive),-0.219 (inactive),0.602 (inactive),0.447 (inactive),-1.78,-0.0726
CCOC(=O)C1=C[C@@H](C(C)C)N(S(=O)(=O)c2ccc(C)cc2)[C@H]1c1ccc(C(C)C)cc1,0.346,1.05 (inactive),0.52 (inactive),-1.11 (inactive),-0.281 (inactive),0.55 (inactive),-0.558 (inactive),0.399 (inactive),0.548,-0.192
NC(=O)NCC#Cc1ccc2c(c1)[C@]1(C(=O)N2)[C@H](C(=O)NC[C@H](O)c2ccccc2)[C@H]2C(=O)O[C@H](c3ccccc3)[C@H](c3ccccc3)N2[C@@H]1c1ccc(O)cc1,-0.0042,1.56 (inactive),-0.027 (inactive),0.389 (inactive),1.32 (inactive),2.12 (inactive),0.346 (inactive),0.0233 (inactive),-0.518,0.15
CC(=O)NCCCC[C@@H]1NC(=O)[C@@H]2C[C@H](C(=O)NCCCCN(C)C)[C@H](c3ccc(O)cc3)N2C1=O,0.801,-0.397 (inactive),0.925 (inactive),-0.0536 (inactive),-0.201 (inactive),0.037 (inactive),1.23 (inactive),1.51 (inactive),1.15,-0.23
Cc1ccc(S[C@]2(C(=O)NCc3ccccc3)CC(=O)N(Cc3ccccc3Cl)[C@@H]2c2ccc(CO)cc2I)cc1,1.21,-3.45 (inactive),-3.03 (inactive),-1.82 (inactive),0.531 (inactive),-1.07 (inactive),0.321 (inactive),0.439 (inactive),-2.02,-0.136
CC(C)(C)OC(=O)CC[C@]1(C(=O)N2CCCCC2)N=C(c2ccc(OCCCO)cc2)O[C@H]1c1ccccc1N=[N+]=[N-],0.188,0.367 (inactive),-1.79 (inactive),0.107 (inactive),0.466 (inactive),1.01 (inactive),1.82 (inactive),1.04 (inactive),-1.32,-0.0304
C=CCN1C(=O)[C@]2(O[C@H](CCO)[C@@H]([Si](C)(C)c3ccc(OC)cc3)[C@@H]2C)c2cc(NC(=O)[C@H](C)O)ccc21,-0.646,-0.151 (inactive),-1.43 (inactive),0.235 (inactive),0.0943 (inactive),2.79 (inactive),-0.483 (inactive),-0.955 (inactive),-2.8,0.0223
COC(=O)C(CC#Cc1ccc2c(c1)[C@]1(C(=O)N2)[C@H](c2ccc(OCCO)cc2)N2[C@H](c3ccccc3)[C@H](c3ccccc3)OC(=O)[C@H]2[C@@H]1C(=O)NC[C@H](O)c1ccccc1)C(=O)OC,0.722,1.51 (inactive),0.343 (inactive),0.676 (inactive),1.05 (inactive),3.39 (inactive),0.602 (inactive),0.869 (inactive),-0.47,0.104
CN(C)C(=O)[C@@]1(CCC(=O)OC(C)(C)C)N=C(c2ccc(OCCCO)cc2)O[C@H]1c1ccccc1,-0.299,-0.757 (inactive),-0.441 (inactive),-0.507 (inactive),0.401 (inactive),-0.346 (inactive),0.541 (inactive),-0.353 (inactive),0.276,-0.168
O=C(CS)NCCCCCCNC(=O)[C@H]1C[C@H]2C(=O)NCC(=O)N2[C@H]1c1ccc(O)cc1,-0.0808,0.309 (inactive),-0.722 (inactive),-0.864 (inactive),0.395 (inactive),-0.14 (inactive),-0.389 (inactive),-0.405 (inactive),-0.521,0.102
COc1ccc(C#Cc2ccc3c(c2)[C@]2(C(=O)N3)[C@H](c3ccc(O)cc3)N3[C@H](c4ccccc4)[C@H](c4ccccc4)OC(=O)[C@H]3[C@@H]2C(=O)NC[C@H](O)c2ccccc2)cc1,-0.689,1.81 (inactive),-2.56 (inactive),-3.64 (inactive),0.325 (inactive),2.71 (inactive),0.106 (inactive),0.105 (inactive),-4.1,-0.0749
CCCCC=C[C@@H](NC(=O)c1ccco1)c1ccccc1,1,1.42 (inactive),0.356 (inactive),0.559 (inactive),-0.126 (inactive),0.846 (inactive),0.358 (inactive),0.815 (inactive),0.223,-0.123
COCCOC(=O)N1C(=O)[C@@]2(c3cc(C#CC4(O)CCCCCC4)ccc31)[C@H](C(=O)N1CCCCCCC1)[C@H]1C(=O)O[C@H](c3ccccc3)[C@H](c3ccccc3)N1[C@@H]2c1ccccc1OCCO,-0.449,0.71 (inactive),-0.297 (inactive),0.969 (inactive),1.07 (inactive),2.36 (inactive),-1.49 (inactive),-1.16 (inactive),-0.432,0.026
O=C1OCCC=C[C@H]2OC34C=CCN(Cc5ccccc5)C(=O)[C@H]3N(CCCCCO)C(=O)[C@@H]4C12 (stereo not given in full),1.12,-0.266 (inactive),1.61 (inactive),-1.12 (inactive),0.357 (inactive),0.484 (inactive),1.24 (inactive),0.927 (inactive),1.4,0.13
CCOC(=O)C1=CC[C@@H](c2ccccc2)N(S(=O)(=O)c2ccc(C)cc2)[C@H]1C(=O)OCC,-0.0229,1.45 (inactive),-0.424 (inactive),-0.103 (inactive),-0.0196 (inactive),0.482 (inactive),-0.0018 (inactive),0.237 (inactive),-0.904,-0.052
COc1ccc(C(O)C2C=CC3C(=O)N(c4ccccc4)C(=O)C3N2Nc2ccc([N+](=O)[O-])cc2)cc1OCc1ccccc1 (stereo not given),-0.46,0.948 (inactive),-0.644 (inactive),0.323 (inactive),2.14 (inactive),-0.384 (inactive),-0.908 (inactive),-0.337 (inactive),-0.839,-0.0655
COCCOC(=O)N1C(=O)[C@@]2(c3cc(C#CCC(C(=O)OC)C(=O)OC)ccc31)[C@H](c1ccc(O)cc1)N1[C@H](c3ccccc3)[C@H](c3ccccc3)OC(=O)[C@H]1[C@@H]2C(N)=O,-0.2,-0.235 (inactive),-0.0347 (inactive),-0.181 (inactive),1.28 (inactive),0.332 (inactive),-0.319 (inactive),-0.586 (inactive),-0.777,0.098
C=CC[C@@]1(C(=O)NCC(O)CO)N=C(c2ccc(OCCCO)cc2)O[C@@H]1c1ccccc1N=[N+]=[N-] (stereo not given in full),0.896,-0.965 (inactive),-0.12 (inactive),-0.269 (inactive),-0.0709 (inactive),0.0157 (inactive),1.69 (inactive),1.29 (inactive),-0.274,0.0049
CCCCC(CC)C(O)C1C=CC2C(=O)N(c3ccccc3)C(=O)C2N1Nc1ccccc1 (stereo not given),-1.3,-1.14 (inactive),-1.51 (inactive),-0.524 (inactive),0.462 (inactive),-0.347 (inactive),-0.556 (inactive),-0.945 (inactive),-1.42,0.387
CN(C)C(=O)[C@]1(CCC(=O)OC(C)(C)C)N=C(c2ccc(OCCCO)cc2)O[C@@H]1c1ccccc1N=[N+]=[N-],1.49,0.192 (inactive),-0.556 (inactive),0.565 (inactive),-0.758 (inactive),1.61 (inactive),0.752 (inactive),0.701 (inactive),0.407,0.0317
C=CC[C@@H](OC(=O)Nc1ccc(OC)cc1)c1ccc(O)c2ccccc12,-1.07,-16.6 (active),-6.13 (inactive),-7.4 (inactive),1.73 (inactive),-20.3 (active),0.305 (inactive),-0.473 (inactive),-4.48,0.0413
